Assay outcomes as filed in PubChem.
D2 ag-1 = human D2 receptor agonism in beta-arrestin assay; P14416; 360,000 tested, 0.084% active; DiscoveRx PathHunter D2 beta-arrestin, luminescence, 90 min; 100% = 57 uM dopamine signal; activation, % (concentration not given with the values); in the data active = activation above about 40%; inconclusive = between about 15% and that limit
Target sequence (P14416 whole entry, looked up): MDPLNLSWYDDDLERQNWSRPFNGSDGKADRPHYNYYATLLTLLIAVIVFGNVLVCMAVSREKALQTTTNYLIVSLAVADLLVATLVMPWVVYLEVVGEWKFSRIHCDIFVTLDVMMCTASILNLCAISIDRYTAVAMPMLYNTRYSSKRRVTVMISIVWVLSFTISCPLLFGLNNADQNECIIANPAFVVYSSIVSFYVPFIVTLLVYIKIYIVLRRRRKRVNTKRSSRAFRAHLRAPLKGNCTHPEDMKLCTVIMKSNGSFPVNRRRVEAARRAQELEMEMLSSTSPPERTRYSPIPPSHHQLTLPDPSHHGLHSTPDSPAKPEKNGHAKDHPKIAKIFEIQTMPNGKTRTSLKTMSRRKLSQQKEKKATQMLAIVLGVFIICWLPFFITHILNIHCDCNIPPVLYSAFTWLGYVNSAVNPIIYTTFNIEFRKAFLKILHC
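DiscoveRx PathHunter D2 beta-arrestin cells (2,100/well) attached overnight, then compound-stimulated 90 min at 37 C in HBSS/10 mM HEPES/0.1% Tween-20 buffer; beta-galactosidase complementation read by luminescence after 1 h at ambient temperature. Dopamine 57 uM final (EC100) as control.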
D2 antagonist = antagonists of human D2 dopamine receptor | HEK293 TREx D2 cells, calcium flux, dopamine EC80 | P14416 | inhibition, % at 10 µM | AID 485344 | 340,000 tested, 2% active; in the data active = inhibition above about 30%; inactive = below that, where a call was filed
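Read-out: kinetic calcium fluorescence (1 cycle/s) in inducible HEK293 T-REx D2 cells after an EC80 dopamine addition that followed 180 s compound preincubation. Loss of the dopamine response indicates antagonism.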
D2 ag-2 = activates the human D2 dopamine receptor; HEK293 T-REx D2 cells, calcium flux agonist mode; activation, % at 2 µM; 340,000 tested, 0.53% active; AID 485358;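 active = activation over 3 SD above normal in the single-dose calcium agonist read, cut at about 30% in these data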
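Agonism is scored from calcium flux in a force-coupled, inducible HEK293 cell line expressing D2, read kinetically for 180 s after compound addition against dopamine controls.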
D2 PAM-1 = positively modulates the human D2 dopamine receptor allosterically; P14416; HEK293 T-REx D2, calcium flux, EC20 dopamine potentiation; potentiation, % at 10 µM; 340,000 tested, 0.34% active; AID 485347;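 active = potentiation over 3 SD above the plate norm, cut at about 30% in these data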
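Using a no-wash calcium dye in inducible, force-coupled HEK293 Trex cells expressing D2, we tracked fluorescence each second for 180 s after compound, then for 180 s after EC20 dopamine to detect augmented signalling.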
D2 PAM-2 = positive allosteric modulators of human D2 dopamine receptor | P14416 | DiscoveRx D2 beta-arrestin cells, luminescence, 90 min; 100% = 57 uM dopamine signal | potentiation, % (test concentration not listed) | 360,000 tested, 0.23% active; in the data active = potentiation above about 50%; inconclusive = mostly about 30% to 49%
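PathHunter D2 cells, attached overnight at 37 deg C, received compound in DMSO plus dopamine at EC20 (50 nM final) for 90 min at 37 deg C. Beta-arrestin recruitment was read as luminescence after 1 h with detection reagent at ambient temperature.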
D3 ag = activates human D3 dopamine receptor beta-arrestin recruitment; 2,300 tested, 4% active; Potency, µM (top dose mostly 76.9 µM), most hits filed as activators; shares compounds with D2 ag-2; DiscoveRx D3 beta-arrestin cells, luminescence, 90 min; note: nearly all actives have a fitted effect of over 70% in size
D2 ag-3 = activates human D2 dopamine receptor in D3 counterscreen; 2,300 tested, 5.9% active; shares compounds with D2 ag-2; Potency, µM (series often up to 76.9 µM), most hits filed as activators; DiscoveRx PathHunter D2 beta-arrestin, luminescence, 90 min; response scale: percent relative to full dopamine signal; note: nearly all actives have a fitted effect of over 70% in size
Of the large screens only hits and unclear results are named; the others gave an inactive call (follow-up assays come after a bar, where shown); ! = not active in a repeat. Hits are enriched below; roughly 2.4% of the tested compounds scored in any of these assays. Unless noted, calls come from the whole dose curve; as a rule, active = well fitted activation curve with a large enough effect; inconclusive = small, poorly fitted or top-dose-only effect; inactive = flat fitted curve, though single readings scatter.

Cc1cc(NC(=O)c2ccco2)ccc1-n1cnnn1	none (no result: D2 antagonist, D2 ag-2, D2 PAM-1) | D3 ag inactive | D2 ag-3 inactive
COc1ccc(CCNC(=O)c2ccc3c(c2)OCCO3)cc1	none
COc1ccccc1NC(=O)CCS(=O)(=O)c1cc2c3c(c1)CCN3C(=O)CC2	none (no result: D2 ag-1, D2 antagonist, D2 PAM-2)
COc1ccc(C(OCC(O)CNCCc2ccc(S(N)(=O)=O)cc2)c2ccc(OC)cc2)cc1 (configuration not stated)	none
Cc1cc(Cl)ccc1OCC(=O)NCCCn1ccnc1	none
CN(Cc1ccccc1)CC(O)COc1ccc(CNCCOc2cccnc2)cc1 (configuration not stated)	D2 ag-1 inconclusive, D2 antagonist 83, D2 ag-2 56 | D3 ag 1.4µM | D2 ag-3 inactive
COc1cc(S(=O)(=O)NCc2ccc3c(c2)OCO3)c(OC)cc1C	none
COc1cccc(OC)c1OCCN1CCCC1	none
O=C(Nc1ccc(C(=O)NCCCN2CCCCC2)cc1)C1=CSCCO1	none (no result: D2 antagonist, D2 ag-2, D2 PAM-1)
Cc1cc(C)c(NC(=O)CN2CCN(c3ccccn3)CC2)c(C)c1	none | D3 ag inactive | D2 ag-3 inactive
CCOC(=O)c1nc(Nc2ccc(C(=O)OC(C)C)cc2)c2ccccc2n1	none (no result: D2 ag-1, D2 antagonist, D2 PAM-2)
Cc1ccc(CCNC(=O)C2CCN(S(=O)(=O)N3CCOCC3)CC2)cc1	none
O=C([O-])c1cc(-c2ccccc2)cc(-c2ccccc2)[n+]1Cc1ccccc1	none (no result: D2 ag-1, D2 PAM-2)
CCN(c1ccc(OC)cc1)S(=O)(=O)c1ccc2[nH]c(=O)ccc2c1	none (no result: D2 ag-1, D2 antagonist, D2 PAM-2)
Cc1ccc(S(=O)(=O)N(C)C)cc1NC(=O)COC(=O)C1=COCCO1	none
CCCSCCCNC(=O)c1ccccc1NC(=O)C1=CSCCO1	none | D3 ag inactive | D2 ag-3 inactive
C=CCN(CC=C)CCOc1ccccc1	D2 ag-2 53.1 | D3 ag inactive | D2 ag-3 inactive
Cc1ccc(NC(=S)N2CCCC(c3nc4ccccc4[nH]3)C2)cc1 (configuration not stated)	none (no result: D2 antagonist, D2 ag-2, D2 PAM-1)
O=C1C2CCCN2C(=O)N1CCCN1CCN(c2cccc(Cl)c2)CC1 (configuration not stated)	D2 antagonist 31.3 | D3 ag inactive | D2 ag-3 inactive
O=C(CC(c1ccccc1)c1cc(Br)ccc1O)NCCCN1CCOCC1 (configuration not stated)	none
O=C(c1cccs1)N1CCC(C(=O)N2CCN(Cc3ccc4c(c3)OCO4)CC2)CC1	D2 ag-1 inconclusive, D2 antagonist 52, D2 ag-2 68 | D3 ag inactive | D2 ag-3 inconclusive
Cc1nn(CC(=O)NC2CCCCC2)c(C)c1[N+](=O)[O-]	none (no result: D2 antagonist, D2 ag-2, D2 PAM-1)
COc1cc(C#Cc2c(-c3cncn3C)n(C)c3ccc(-c4cnc(OC)nc4)cc23)cc(OC)c1	none | D3 ag inactive | D2 ag-3 inactive
Cc1ccccc1C(=O)Nc1nnc(SC(C)C)s1	none | D3 ag inactive | D2 ag-3 inactive
CCC(NC(C)C)C(O)c1ccc(O)c2[nH]c(=O)ccc12 (configuration not stated)	none | D3 ag inconclusive | D2 ag-3 inactive
Cc1oc(-c2cccc(Cl)c2)nc1CN1CCC(C(=O)NCCCN2CCN(c3cccc(Cl)c3)CC2)CC1	none (no result: D2 ag-1, D2 antagonist, D2 ag-2, D2 PAM-2)
O=C(CN1CCN(c2ccccn2)CC1)Nc1ccc(F)c(F)c1	D2 ag-1 inconclusive, D2 ag-2 52 | D3 ag inconclusive | D2 ag-3 inactive
CC(C)N1CCC(N2CCN(Cc3ccc(-c4ccc(Cl)cc4)o3)CC2CCO)CC1 (configuration not stated)	none
O=C(NC(c1ccc(Cl)cc1)c1cnccn1)C1CCN(CCCOc2ccccc2)CC1 (configuration not stated)	none (no result: D2 antagonist, D2 ag-2, D2 PAM-1)
Cc1ccn2c(Nc3ccc4c(c3)OCO4)c(-c3ccc(C)o3)nc2c1	none (no result: D2 ag-1, D2 antagonist, D2 PAM-2)
COc1ccc(NC(=O)Cn2nnnc2-c2ccccc2F)c(C)c1	none (no result: D2 ag-1, D2 antagonist, D2 PAM-2)
COc1cc(NC(=O)CSC2=Nc3ccccc3N=C(c3ccc(F)cc3)C2)cc(OC)c1	none (no result: D2 ag-1, D2 antagonist, D2 PAM-2)
C=CCn1c(-c2ccc(OC)c(OC)c2)n[nH]c1=S	none
COc1ccc2c(c1)CCC1C2=NN(/C(C)=C\C(C)=O)C1c1ccc(F)cc1 (configuration not stated)	D2 ag-1 inconclusive
Cc1ccccc1NC(=S)NC(=O)COc1ccccc1C	none
O=C(Cn1cc(C(F)(F)F)ccc1=O)Nc1ccc2c(c1)OCO2	none (no result: D2 antagonist, D2 ag-2, D2 PAM-1)
O=C(Cc1ccccc1[N+](=O)[O-])NCC1(c2cccc3c2OCO3)OCCO1	none (no result: D2 antagonist, D2 ag-2, D2 PAM-1)
C=CCNc1ncnc2c1ncn2[C@H]1CN(Cc2cccc3ccccc23)C[C@@H](CO)O1	none (no result: D2 antagonist, D2 ag-2, D2 PAM-1)
CCOC(=O)N1CCC(NCCNC(=O)c2ccccc2)CC1	D2 antagonist 51, D2 ag-2 66! | D3 ag inactive | D2 ag-3 inactive
COc1ccc(Br)c(C(=O)OCC(=O)N2CCC(Cc3ccccc3)CC2)c1	none
COc1ccccc1CC1CC(=O)N(c2ccc([N+](=O)[O-])cc2)C1=O (configuration not stated)	none (no result: D2 antagonist, D2 ag-2, D2 PAM-1)
O=C1C(=O)N(CCCn2ccnc2)C(c2cccnc2)/C1=C(/O)c1ccc(F)cc1 (configuration not stated)	D2 ag-2 40.1 | D3 ag inactive | D2 ag-3 inactive
O=C(c1ccc2c(=O)n3c(nc2c1)CCCCC3)N1CCN(c2ccc(F)cc2)CC1	none
c1cnc(N2CCN(Cc3ccc4c(c3)OCO4)CC2)cn1	D2 ag-1 44, D2 antagonist 90, D2 ag-2 80, D2 PAM-2 inconclusive | D3 ag inconclusive | D2 ag-3 inconclusive
COc1ccc2c(C)cc(=O)oc2c1OCC(O)CN1CCOCC1 (configuration not stated)	none (no result: D2 antagonist, D2 ag-2, D2 PAM-1)
COc1cc(NC(=O)CC(C)S(=O)(=O)c2ccc3c(c2)CCN3C(C)=O)cc(OC)c1OC (configuration not stated)	none (no result: D2 ag-1, D2 antagonist, D2 PAM-2)
CCN(CC)CC(O)COc1ccccc1C(=O)CCc1ccccc1 (configuration not stated)	none
